Among the data in PubChem BioAssay (EPA / NIEHS) are outcome and AC50 values, retold here.

Read-out in experiment [1]: Tissue Factor, F3 (gene 2152)
Description: BSK_CASM3C_TissueFactor: BioMAP Diversity Plus: CASM3C Assay for Tissue Factor Biomarker Activity (AID 2283052).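 Also: cell surface tissue factor protein level read by ELISA.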 The following applies: primary human coronary artery smooth muscle cells; actives raise or lower the signal.

Read-out in experiment [2]: Interferon-gamma inducible Protein 10 (IP10), CXCL10 (gene 3627)
The experiment is described as follows: BSK_hDFCGF_IP10: BioMAP Diversity Plus: hDFCGF Assay for Interferon-gamma inducible Protein 10 (IP10) Biomarker Activity (AID 2283053). The conditions noted are these: primary human foreskin fibroblasts; actives raise or lower the signal. The method in brief: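 ELISA quantification of IP-10 after a 24 h chemical exposure of human dermal foreskin fibroblast primary cultures. Both increases and decreases versus DMSO fitted.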

Read-out in experiment [3]: Urokinase-type plasminogen activator receptor (uPAR), PLAUR (gene 5329)
The experiment is described as follows: BSK_CASM3C_uPAR: BioMAP Diversity Plus: CASM3C Assay for Urokinase-type plasminogen activator receptor (uPAR) Biomarker Activity (AID 2283054).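 Also: cell-surface uPAR protein level quantified by ELISA.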 The conditions noted are these: primary human coronary artery smooth muscle cells; actives raise or lower the signal.

Read-out in experiment [4]: Vascular cell adhesion molecule 1 (VCAM1), VCAM1 (gene 7412)
Description: BSK_CASM3C_VCAM1: BioMAP Diversity Plus: CASM3C Assay for Vascular cell adhesion molecule 1 (VCAM1) Biomarker Activity (AID 2283055).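 Also: VCAM-1 protein level quantified by ELISA on the cells.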 The following applies: primary human coronary artery smooth muscle cells; actives raise or lower the signal.

Read-out in experiment [5]: Collagen III, COL3A1 (gene 1281)
The experiment is described as follows: BSK_hDFCGF_CollagenIII: BioMAP Diversity Plus: hDFCGF Assay for Collagen III Biomarker Activity (AID 2283056). The following applies: primary human foreskin fibroblasts; actives raise or lower the signal. Put shortly:
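Response relative to DMSO, fitted in both directions, reflects ELISA-measured collagen III in human primary skin fibroblasts 24 h after compound addition.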

Read-out in experiment [6]: Epidermal growth factor receptor (EGFR), EGFR (gene 1956)
Description: BSK_hDFCGF_EGFR: BioMAP Diversity Plus: hDFCGF Assay for Epidermal growth factor receptor (EGFR) Biomarker Activity (AID 2283057). The conditions noted are these: primary human foreskin fibroblasts; actives raise or lower the signal. Put shortly:
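EGFR levels by ELISA in human dermal fibroblast cultures, 24 h post-treatment, fitted bidirectionally versus DMSO. Parallel wells stained with sulforhodamine B to detect overt cytotoxicity.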

Read-out in experiment [7]: Interleukin-8 (IL8), CXCL8 (gene 3576)
The experiment is described as follows: BSK_hDFCGF_IL8: BioMAP Diversity Plus: hDFCGF Assay for Interleukin-8 (IL8) Biomarker Activity (AID 2283058). The conditions noted are these: primary human foreskin fibroblasts; actives raise or lower the signal. The method in brief: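 Fibroblast monolayers (human foreskin, hDFCGF) received test chemical for 24 h before ELISA detection of IL-8; either increases or decreases relative to DMSO count as activity.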

Experiment [8] can be described thus: BSK_hDFCGF_Proliferation: Cell Proliferation Assessment in the BioMAP Diversity Plus: hDFCGF Assay (AID 2283059).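 Also: curves fitted for both rise and fall of signal versus DMSO baseline.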 The following applies: primary human foreskin fibroblasts. Put shortly:
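Primary human foreskin fibroblasts, sub-confluent; […]; 10% TCA fix, 0.1% SRB stain, A560 total protein. Gain/loss fitted bidirectionally vs DMSO control.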

Read-out in experiment [9]: Macrophage colony-stimulating factor (MCSF), CSF1 (gene 1435)
Description: BSK_hDFCGF_MCSF: BioMAP Diversity Plus: hDFCGF Assay for Macrophage colony-stimulating factor (MCSF) Biomarker Activity (AID 2283060). The conditions noted are these: primary human foreskin fibroblasts; actives raise or lower the signal. Put shortly: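 fibroblasts (human foreskin, primary), 24 h post-dose; M-CSF by ELISA; bidirectional fit, DMSO = baseline.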

Experiment [10] is described as follows: BSK_hDFCGF_SRB: Viability Assessment in the BioMAP Diversity Plus: hDFCGF Assay (AID 2283061).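 Also: cells exposed to compound for 24 h before the read.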 The conditions noted are these: primary human foreskin fibroblasts. Put shortly:
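SRB-based viability read on primary human skin fibroblasts at 24 h: TCA fixation, 0.1% dye, 560 nm. Gain or loss of signal is fitted against the DMSO negative control.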

Read-out in experiment [11]: TIMP metallopeptidase inhibitor 1 (TIMP1), TIMP1 (gene 7076)
Description: BSK_hDFCGF_TIMP1: BioMAP Diversity Plus: hDFCGF Assay for TIMP metallopeptidase inhibitor 1 (TIMP1) Biomarker Activity (AID 2283062). The following applies: primary human foreskin fibroblasts; actives raise or lower the signal. The method in brief:
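Bidirectional curve fitting against DMSO baseline yielded this endpoint, based on ELISA detection of TIMP-1 in primary human foreskin fibroblasts exposed to compound for 24 h.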

Read-out in experiment [12]: Monokine induced gamma interferon (MIG), CXCL9 (gene 4283)
Description: BSK_hDFCGF_MIG: BioMAP Diversity Plus: hDFCGF Assay for Monokine induced gamma interferon (MIG) Biomarker Activity (AID 2283063). The following applies: primary human foreskin fibroblasts; actives raise or lower the signal. The method in brief: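 Endpoint derived by bidirectional fitting relative to DMSO; MIG quantified via ELISA in primary human foreskin fibroblasts harvested 24 h after dosing.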

Read-out in experiment [13]: Matrix Metallopeptidase 1 (MMP1), MMP1 (gene 4312)
The experiment is described as follows: BSK_hDFCGF_MMP1: BioMAP Diversity Plus: hDFCGF Assay for Matrix Metallopeptidase 1 (MMP1) Biomarker Activity (AID 2283064). The conditions noted are these: primary human foreskin fibroblasts; actives raise or lower the signal. The method in brief:
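ELISA read-out of MMP1 from human foreskin fibroblasts (primary skin cells), 24 h post-dose. Gain or loss of signal was fitted bidirectionally versus DMSO negative control; cytotoxicity was checked by SRB in parallel cultures.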

Read-out in experiment [14]: Vascular cell adhesion molecule 1 (VCAM1), VCAM1 (gene 7412)
The experiment is described as follows: BSK_hDFCGF_VCAM1: BioMAP Diversity Plus: hDFCGF Assay for Vascular cell adhesion molecule 1 (VCAM1) Biomarker Activity (AID 2283065).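 As to AC50: VCAM-1 protein level quantified by ELISA after 24 h chemical exposure.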 The conditions noted are these: primary human foreskin fibroblasts; actives raise or lower the signal. Put shortly: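 Measured after 24 h chemical treatment of primary human skin fibroblasts, VCAM-1 was detected by ELISA and concentration-response analysed in both directions versus DMSO vehicle.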

Read-out in experiment [15]: Plasminogen activator inhibitor-1 (PAI1), SERPINE1 (gene 5054)
The experiment is described as follows: BSK_hDFCGF_PAI1: BioMAP Diversity Plus: hDFCGF Assay for Plasminogen activator inhibitor-1 (PAI1) Biomarker Activity (AID 2283066). The conditions noted are these: primary human foreskin fibroblasts; actives raise or lower the signal. The method in brief:
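PAI-1 levels in human dermal foreskin fibroblasts were quantified by ELISA 24 h after dosing, with gain or loss analysed against DMSO. Overt cytotoxicity was checked by sulforhodamine B total-protein staining in parallel cultures.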

Read-out in experiment [16]: Intercellular Adhesion Molecule 1 (ICAM1), ICAM1 (gene 3383)
Description: BSK_KF3CT_ICAM1: BioMAP Diversity Plus: KF3CT Assay for Intercellular Adhesion Molecule 1 (ICAM1) Biomarker Activity (AID 2283067). The following applies: primary human keratinocytes with fibroblasts; actives raise or lower the signal. Put shortly:
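Bidirectional curve fitting against a DMSO baseline was applied to ICAM-1 ELISA signal from primary human skin co-cultures harvested 24 h after treatment, with SRB staining of parallel wells for overt cytotoxicity.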

Read-out in experiment [17]: Interferon-gamma inducible Protein 10 (IP10), CXCL10 (gene 3627)
Description: BSK_KF3CT_IP10: BioMAP Diversity Plus: KF3CT Assay for Interferon-gamma inducible Protein 10 (IP10) Biomarker Activity (AID 2283068). The following applies: primary human keratinocytes with fibroblasts; actives raise or lower the signal. The method in brief:
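In a primary skin co-culture of keratinocytes and fibroblasts, IP-10 is quantified by ELISA at 24 h after dosing. SRB staining of parallel wells monitors overt toxicity. Curves are fitted both directions against DMSO.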

The nature of experiment [18]: BSK_KF3CT_SRB: Viability Assessment in the BioMAP Diversity Plus: KF3CT Assay (AID 2283069).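 Also: fitted for both signal gain and loss against DMSO baseline.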 The conditions noted are these: primary human keratinocytes with fibroblasts. The method in brief:
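SRB read-out at 560 nm (0.1% stain, TCA-fixed cells) gauges overt cytotoxicity in a human skin keratinocyte–fibroblast co-culture 24 h post-dosing. Signal change was fitted bidirectionally relative to DMSO control.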

Read-out in experiment [19]: Interleukin-1 alpha (IL1a), IL1A (gene 3552)
Description: BSK_KF3CT_IL1a: BioMAP Diversity Plus: KF3CT Assay for Interleukin-1 alpha (IL1a) Biomarker Activity (AID 2283070). The conditions noted are these: primary human keratinocytes with fibroblasts; actives raise or lower the signal. The method in brief:
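Primary skin co-culture (keratinocytes, foreskin fibroblasts), 24 h exposure; ELISA for IL-1a; bidirectional curve fit vs DMSO.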

Read-out in experiment [20]: TIMP metallopeptidase inhibitor 2 (TIMP2), TIMP2 (gene 7077)
Description: BSK_KF3CT_TIMP2: BioMAP Diversity Plus: KF3CT Assay for TIMP metallopeptidase inhibitor 2 (TIMP2) Biomarker Activity (AID 2283071). The following applies: primary human keratinocytes with fibroblasts; actives raise or lower the signal. The method in brief:
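TIMP-2 measured by ELISA at 24 h in human keratinocyte/fibroblast primary co-cultures exposed to chemicals. Both increases and decreases were fitted against DMSO. Parallel cultures were stained with SRB for total protein as an overt-cytotoxicity check.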

Structures are written as SMILES. Activity calls are given as the source filed them. The calls were made as follows: active = hit-call score of the fitted dose curve at least 0.9, where 1 is the maximum; inactive = score below 0.9.

As for `O=C(O)COc1ccc(Cl)cc1Cl`, the outcome in experiment [1], in experiment [2], in [3], in experiment [4], in [5] and in [6] was inactive. For the same compound, the result in [7], in experiment [8], in experiment [9], in experiment [10], in [11] and in experiment [12] was inactive. Moreover, the outcome in experiment [13], in experiment [14], in [15], in experiment [16], in experiment [17] and in [18] was inactive. In addition, the outcome in [19] was inactive.
Usually AC50 stands for the concentration at which the activity in the assay is half-maximal. Take `CCC(C)Nc1c([N+](=O)[O-])cc(C(C)(C)C)cc1[N+](=O)[O-]` (centres undefined): the outcome in experiment [1], in experiment [3], in experiment [4], in experiment [5], in experiment [7] and in experiment [11] was inactive. Further, the outcome in experiment [12], in experiment [13], in experiment [16], in experiment [17], in experiment [18] and in [19] was inactive. The AC50 in experiment [2] was 15300 nM (active); in [6] it was 33000 nM (active); in experiment [8], 20000 nM (active); in experiment [9] it was 21500 nM (active); in experiment [10], 32900 nM (active); in [14] it was 15400 nM (active). For the same compound, the AC50 in experiment [15] was 5080 nM (active).
As for `O=[N+]([O-])/N=C1\NCCN1Cc1ccc(Cl)nc1`, the outcome in [1], in experiment [2], in [3], in [4], in [5] and in [6] was inactive. Moreover, the outcome in experiment [7], in experiment [8], in experiment [9], in experiment [10], in experiment [11] and in experiment [12] was inactive. The outcome in experiment [13], in experiment [14], in experiment [15], in experiment [16], in experiment [17] and in [18] was inactive. Further, the outcome in experiment [19] was inactive.
As for `CNC(=O)CSP(=S)(OC)OC`, the result in experiment [1], in experiment [2], in experiment [3], in [4], in experiment [5] and in experiment [6] was inactive. In addition, the outcome in experiment [7], in experiment [8], in experiment [9], in experiment [10], in [11] and in experiment [12] was inactive. Also, the result in [13], in experiment [14], in experiment [15], in experiment [16], in [17] and in [18] was inactive. Further, the outcome in experiment [19] and in [20] was inactive.
`COP(=S)(OC)Oc1ccc([N+](=O)[O-])cc1`: the outcome in experiment [1], in experiment [3], in [4], in experiment [6], in [7] and in [8] was inactive. Besides, the outcome in experiment [10], in [12], in experiment [13], in [14], in experiment [16] and in experiment [18] was inactive. For the same compound, the outcome in experiment [19] was inactive. For the same compound, the AC50 in experiment [2] is 20300 nM (active); in experiment [5] it was 16600 nM (active); in [9], 11100 nM (active); in experiment [11] it was 5750 nM (active); in experiment [15], 6410 nM (active); in [17], 9180 nM (active).
In the case of `N#Cc1c(Cl)c(Cl)c(Cl)c(C#N)c1Cl`, the AC50 was 148 nM (active) in experiment [2]; 5030 nM (active) in experiment [3]; 1620 nM (active) in experiment [4]; 148 nM (active) in [5]; 1100 nM (active) in experiment [7]; 148 nM (active) in experiment [8]. Further, the AC50 in experiment [9] was 1110 nM (active); in [10], 148 nM (active); in experiment [11], 2580 nM (active); in experiment [12], 148 nM (active); in [13], 986 nM (active); in experiment [14], 1080 nM (active). In addition, the AC50 was 615 nM (active) in [15]; 786 nM (active) in experiment [16]; 585 nM (active) in experiment [17]; 1490 nM (active) in experiment [18]; 1500 nM (active) in experiment [19]. Further, the result in experiment [6] was inactive.
